Results as given in PubChem BioAssay (NCATS).
Results filed as inconclusive are left out. The source made the active and inactive calls. Calls come from the whole dose curve; as a rule, active = well fitted cell-killing curve with a large enough effect; inconclusive = small, poorly fitted or top-dose-only effect, or effect the other way; inactive = flat fitted curve, though single readings scatter.

Assays:
Assay in all cases: Primary qHTS to identify gynecologic anti-cancer compounds using libraries of approved drugs and bioactive compounds (AID 1345084); note: nearly all actives have a fitted effect of over 55% in size
Settings in all cases: Gynecologic cancer cell panel viability, ATPlite luminescence, 48 h; series mostly up to 57.5 µM
SKOV3 = tested on: SKOV3
Method in brief: (§1)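 Five-concentration response, 48 h; readout is ATP-driven luciferase luminescence.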

Tov-21-G = tested on: Tov-21-G
Method in brief: as §1

Tov112D = tested on: Tov112D
Method in brief: as §1
% is set by controls: 0 for no effect and ±100 for the full control effect.

COc1cc(O)cc(OC2OC(CO)C(O)C(O)C2O)c1 (centres undefined)
inactive: Potency (SKOV3) | Potency (Tov-21-G) | Potency (Tov112D)

Cc1cn(CCN2CCN(c3ccccc3-c3cc(C#N)cc(C(=O)NCCCN4CCCC4)c3)CC2)c2ccccc12
inactive: Potency (SKOV3) | Potency (Tov-21-G) | Potency (Tov112D)

CCC/C=C/C=C/C1CC(O)C2(O)C(=O)OCC12 (centres undefined)
inactive: Potency (SKOV3) | Potency (Tov-21-G) | Potency (Tov112D)

CCC(C)C(=O)O[C@H]1[C@@H](OC(=O)c2ccoc2)C[C@](C)(O)[C@]23OC(C)(C)[C@H](C[C@H](OC(=O)c4ccoc4)[C@]12COC(C)=O)[C@H]3OC(C)=O (some centres undefined)
inactive: Potency (SKOV3) | Potency (Tov-21-G) | Potency (Tov112D)

CN(C)c1ccnc2sc3c(=O)n(N4CCCCCC4)cnc3c12
inactive: Potency (SKOV3) | Potency (Tov-21-G) | Potency (Tov112D)

CN(C)C(=O)C(=O)c1cn(C)c2cc(Cl)c(C(=O)N3CCC(Cc4ccc(F)cc4)CC3)cc12
inactive: Potency (SKOV3) | Potency (Tov-21-G) | Potency (Tov112D)

COC(=O)C(Cc1ccc(OCCn2c(=O)sc3cc(C(=O)c4ccccc4)ccc32)cc1)C(=O)OC
inactive: Potency (SKOV3) | Potency (Tov-21-G) | Potency (Tov112D)

COc1c2c(c(C)c3c1C(=O)OC3)O[C@@]1(C)C[C@@H](OC(C)=O)[C@]34O[C@](OC)(CC[C@]3(C)[C@H]1C2)OC4(C)C
inactive: Potency (SKOV3) | Potency (Tov-21-G) | Potency (Tov112D)

CN1CCN(C2=Nc3ccccc3Nc3ccc(Cl)cc32)CC1
inactive: Potency (SKOV3) | Potency (Tov-21-G) | Potency (Tov112D)

Cc1ccc(CNc2ncnc3ccc(-c4ccc(CO)o4)cc23)o1
inactive: Potency (SKOV3) | Potency (Tov-21-G) | Potency (Tov112D)

CCC/C=C/C(=O)O[C@H]1CC(C)(C)CC2[C@@]13[C@H](O)C[C@]1(C)[C@@]2(CCC2[C@@]4(C)CC[C@H](O[C@@H]5O[C@H](C(=O)O)[C@@H](O)[C@H](O[C@@H]6O[C@H](CO)[C@H](O)[C@H](O)[C@H]6O[C@@H]6O[C@@H](C)[C@H](O)[C@@H](O)[C@H]6O[C@@H]6OC[C@](O)(CO)[C@H]6O)[C@H]5O[C@@H]5O[C@H](CO)[C@H](O)[C@H](O)[C@H]5O)C(C)(C)C4CC[C@]21C)O[C@H]3O (some centres undefined)
inactive: activity change, negative = cytotoxicity (SKOV3) -3.55% [at 6.55 µM] | activity change, negative = cytotoxicity (Tov-21-G) -24.3% [at 6.55 µM] | activity change, negative = cytotoxicity (Tov112D) 7.77% [at 6.55 µM]

COc1ccc2c(NC(=O)Nc3cccc(C(F)(F)F)n3)ccnc2c1
inactive: Potency (SKOV3) | Potency (Tov-21-G) | Potency (Tov112D)

CC(=O)O[C@H]1C[C@H](OC(C)=O)[C@]2(C)[C@H](CC[C@@]34O[C@@H]3C3=C(C)C(=O)O[C@@H]3C[C@H]42)C1(C)C
inactive: Potency (SKOV3) | Potency (Tov-21-G) | Potency (Tov112D)

C[C@]12CC[C@@H]3c4ccc(O)c(O)c4CC[C@H]3[C@@H]1CCC2=O
inactive: Potency (SKOV3) | Potency (Tov-21-G) | Potency (Tov112D)

C=C1/C(=C/C=C2\CCC[C@@]3(C)C2CCC3[C@H](C)/C=C/[C@@H](O)C2CC2)C[C@@H](O)C[C@@H]1O (some centres undefined)
inactive: Potency (SKOV3) | Potency (Tov-21-G) | Potency (Tov112D)

C[C@H]1CC[C@@]2(OC1)O[C@H]1CC3[C@@H]4CC[C@@H]5C[C@@H](O[C@@H]6O[C@H](CO)[C@@H](O[C@@H]7O[C@H](CO[C@@H]8OC[C@@H](O)[C@H](O)[C@H]8O)[C@@H](O[C@@H]8O[C@H](CO)[C@H](O)[C@H](O)[C@H]8O)[C@H](O)[C@H]7O)[C@H](O)[C@H]6O)CC[C@]5(C)C4CC[C@]3(C)[C@H]1[C@@H]2C (some centres undefined)
inactive: activity change, negative = cytotoxicity (SKOV3) 11% [at 11.6 µM] | activity change, negative = cytotoxicity (Tov-21-G) -1.12% [at 11.6 µM] | activity change, negative = cytotoxicity (Tov112D) 3.54% [at 11.6 µM]

O=C(Nc1ncc([N+](=O)[O-])s1)c1ccccc1O
inactive: Potency (SKOV3) | Potency (Tov-21-G) | Potency (Tov112D)

C=CC(=O)N1CC(N2CCN(C(=O)CNc3cc(C4CC4)c(Cl)cc3O)CC2)C1
inactive: Potency (SKOV3) | Potency (Tov-21-G) | Potency (Tov112D)

Clc1cccc(COc2cncc(N3CCNCC3)n2)c1
inactive: Potency (SKOV3) | Potency (Tov-21-G) | Potency (Tov112D)

COc1cc2nc(N3CCN(C(=O)COc4c(OC)cccc4C(C)C)CC3)nc(N)c2cc1OC
inactive: Potency (SKOV3) | Potency (Tov-21-G) | Potency (Tov112D)

COc1cc2ncnc(Oc3ccc(CC(=O)Nc4cnn(C(C)C)c4)cc3)c2cc1OC
inactive: Potency (SKOV3) | Potency (Tov-21-G) | Potency (Tov112D)

O=C1Nc2ccccc2-c2nc3ccccc3c(=O)n2-c2c(O)cccc21
inactive: Potency (SKOV3) | Potency (Tov-21-G) | Potency (Tov112D)

CC1OC(OC2C(O)COC(O[C@@H]3[C@@H](O)[C@@H](O)[C@H](OC4C(OC(=O)[C@]56CCC(C)(C)CC5C5=CCC7[C@@]8(C)C[C@H](O)[C@H](OC9OC(CO)C(O)C(O)C9O)[C@@](C)(CO)C8[C@H](O)C[C@@]7(C)[C@]5(C)CC6)OCC(O)C4O)O[C@H]3C)C2O)C(O)C(O)C1O (some centres undefined)
inactive: activity change, negative = cytotoxicity (SKOV3) -8.72% [at 6.55 µM] | activity change, negative = cytotoxicity (Tov-21-G) -21.3% [at 6.55 µM] | activity change, negative = cytotoxicity (Tov112D) -9.06% [at 6.55 µM]

C[C@@H](NC(=O)C(=O)c1c[nH]c2ccc([N+](=O)[O-])cc12)c1ccccc1
inactive: Potency (SKOV3) | Potency (Tov-21-G) | Potency (Tov112D)

COc1ccc(CCN(C)CCCOc2nsc(-c3ccccc3)n2)cc1OC
inactive: Potency (SKOV3) | Potency (Tov-21-G) | Potency (Tov112D)

CCN1CCC[C@@H]1CNC(=O)c1ccc2c(c1)NC(=O)c1cccc(C)c1S2
inactive: Potency (SKOV3) | Potency (Tov-21-G) | Potency (Tov112D)

O=C(NC[C@H](O)CN1CCc2ccccc2C1)c1ccnc(NC2CCC2)c1
inactive: Potency (SKOV3) | Potency (Tov-21-G) | Potency (Tov112D)

C[C@H]1CC[C@@]2(OC1)O[C@H]1CC3[C@@H]4CC[C@@H]5C[C@@H](O[C@@H]6O[C@H](CO)[C@@H](O[C@@H]7O[C@@H](C)[C@H](O)[C@@H](O)[C@H]7O)[C@H](O)[C@H]6O[C@@H]6O[C@H](CO)[C@@H](O)[C@H](O)[C@H]6O)CC[C@]5(C)C4CC[C@]3(C)[C@H]1[C@@H]2C (some centres undefined)
inactive: activity change, negative = cytotoxicity (SKOV3) -15.8% [at 11.6 µM] | activity change, negative = cytotoxicity (Tov-21-G) -2.16% [at 11.6 µM] | activity change, negative = cytotoxicity (Tov112D) -1.68% [at 11.6 µM]
